The source of these data is PubChem BioAssay AID777 (Sanford-Burnham Center for Chemical Genomics, 2007).

Out of some 96,000 compounds screened, about 19,000 (20%) were called active.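 The calls were made as follows: active = blocking of liver enzyme CYP2C9 beyond about 50% at 5 µM (limit read from the data); inactive = the rest.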 A selection follows.

The target of this test is Cytochrome P450 2C9 (Homo sapiens) (UniProt P11712). Put plainly: blockers of cytochrome P450 2C9 activity – biochemical, luminescence, ADME assay, primary screen (AID 777). Particulars: CYP2C9 Supersomes, luciferin-H conversion, at 5 µM, hits give high values.
Cytochrome P450 2C9 (Homo sapiens), sequence (P11712 whole entry, looked up): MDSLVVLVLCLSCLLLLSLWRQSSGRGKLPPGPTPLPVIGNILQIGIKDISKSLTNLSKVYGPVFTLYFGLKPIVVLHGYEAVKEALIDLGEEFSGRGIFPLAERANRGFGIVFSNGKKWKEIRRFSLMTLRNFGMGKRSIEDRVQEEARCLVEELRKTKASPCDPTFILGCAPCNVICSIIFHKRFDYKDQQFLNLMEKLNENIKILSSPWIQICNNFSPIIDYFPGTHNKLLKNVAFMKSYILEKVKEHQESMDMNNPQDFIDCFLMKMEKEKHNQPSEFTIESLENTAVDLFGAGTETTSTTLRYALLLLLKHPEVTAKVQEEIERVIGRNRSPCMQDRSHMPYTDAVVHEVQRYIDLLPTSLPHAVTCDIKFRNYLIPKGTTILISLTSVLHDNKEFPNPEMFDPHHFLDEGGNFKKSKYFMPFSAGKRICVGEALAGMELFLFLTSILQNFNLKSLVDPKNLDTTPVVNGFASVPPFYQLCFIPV
Regarding `COc1ccc(-n2nnc3c(=O)n(CC(=O)N4CCC(Cc5ccccc5)CC4)cnc32)cc1`, the inhibition is 17.9% (inactive).

In the case of `C=CCn1c(Oc2ccc(C(=O)OC)cc2)nc2c1c(=O)n(C)c(=O)n2C`, the inhibition was 8.4% (inactive).

On to `FC(F)(F)COc1nc(N2CCCCC2)nc(N2CCNCC2)n1`, for which the inhibition is -4.2% (inactive).

With `Cc1cccc(NC(=O)c2ccc(OCC(=O)NCc3ccccc3)cc2)c1C`, the inhibition was -9.9% (inactive).

`COc1cccc(N(CC(=O)N2CCc3ccccc3C2)S(C)(=O)=O)c1`: the inhibition was 14.5% (inactive).

In the case of `Cc1ccc(S(=O)(=O)N2CCCC2C(=O)NCc2ccco2)cc1` (centres undefined), the inhibition is -48.4% (inactive).

Turning to `COc1ccc(Cl)cc1NC(=O)CN(C)C(=O)CNC(=O)C12CC3CC(CC(C3)C1)C2`, the inhibition was 44.8% (inactive).

For the molecule `COc1ccc(-c2noc(-c3cccc(OC)c3OC)n2)cc1OC`, the inhibition is -101% (inactive).

`COC(=O)c1ccc(NC(=O)CSc2nnc(-c3ccncc3)n2C)cc1`: the inhibition was 57.2% (active).

Consider `O=S(=O)(O)c1nc2ccccc2n1Cc1ccc(Cl)cc1`, for which the inhibition was 43.6% (inactive).

`COc1ccc(C2C(C#N)=C(N)Oc3n[nH]c(C)c32)cc1CN1CCN(c2ccc(F)cc2)CC1` (centres undefined): the inhibition is 28% (inactive).

Turning to `COC(=O)Cn1cc(C(=O)c2cccs2)c2ccccc21`, the inhibition was 25.3% (inactive).

For the molecule `O=c1oc2c(Cl)cc(Cl)cc2cc1-c1nnc(Nc2ccccc2F)s1`, the inhibition is -4.3% (inactive).

In the case of `CCCCOc1ccc(NC(=O)CSCC(=O)OCC)cc1`, the inhibition is 0.4% (inactive).

Regarding `CCN(CC)S(=O)(=O)c1ccc(N(C)Cc2ccc(C(F)(F)F)cc2)nc1`, the inhibition is 80.4% (active).

For `COc1ccc2oc(C)c(NC(C)=O)c2c1`, the inhibition is -8.9% (inactive).

`Cc1ccc(S(=O)(=O)NCC(=O)OCC(=O)N2CCc3ccccc32)cc1`: the inhibition was -28.2% (inactive).

With `O=C(O)c1ccccc1NC(=S)NC(NC(=O)c1ccccc1[N+](=O)[O-])C(Cl)(Cl)Cl` (centres undefined), the inhibition was 72.3% (active).

Turning to `Cc1nn(Cc2ccc(Cl)c(Cl)c2)c(C)c1NC(=O)c1cc(C2CC2)on1`, the inhibition was 96.7% (active).

Regarding `COC(=O)c1cc(NC(=O)C2C3C=CC(C3)C2C(=O)O)cc(C(=O)OC)c1` (centres undefined), the inhibition was 64.3% (active).

In the case of `O=C(CCSCCc1ccccn1)Nc1nccs1`, the inhibition is 81% (active).

In the case of `Cc1ccc(OCc2nnc(NC(=O)OCC(C)C)s2)cc1`, the inhibition is 20.2% (inactive).

As for `CCC1(CC)NC(=O)N(CC(=O)OCC(=O)Nc2ccc(C(F)(F)F)cc2)C1=O`, the inhibition is -10.3% (inactive).

`CCOC(=O)c1[nH]c2ccc(OC)cc2c1NC(=O)CCN1CCN(Cc2ccccc2)CC1`: the inhibition was 11.4% (inactive).

Turning to `N#CCCN(CCC#N)c1nnc(-c2ccccc2)s1`, the inhibition was 2.8% (inactive).

With `Cc1cc([N+](=O)[O-])ccc1NCc1cccc([N+](=O)[O-])c1`, the inhibition was -1.6% (inactive).

On to `CCCCNC(=O)CSc1nnc(-c2ccco2)n1C`, for which the inhibition is 44.2% (inactive).

Regarding `N#CC(=C1CCCC1)c1nc(-c2ccc(Cl)cc2)cs1`, the inhibition is -6.8% (inactive).

For `CC1CC2=C(CC1/C=N/NC(N)=S)C(C)(C)CCC2` (centres undefined), the inhibition is 43.1% (inactive).

Turning to `C/C(=N\NS(=O)(=O)c1ccc(Br)cc1)c1cccs1`, the inhibition is 68% (active).

For `Cc1ccccc1CSCCNC(=O)c1ccc(N(C)S(=O)(=O)c2ccccc2)cc1`, the inhibition was 94.3% (active).

With `Cn1c(=O)n(C)c2cc(S(=O)(=O)N3CCCc4ccccc43)ccc21`, the inhibition is 66.5% (active).

As to `COCCNC(=O)COc1ccc(C)c(C)c1`, the inhibition is -28.7% (inactive).

For the molecule `Cc1c(C#N)c2ncn(CC#N)c(=O)c2n1-c1ccccc1`, the inhibition was -15.9% (inactive).

As to `Cc1ccccc1-c1nc(CS(=O)(=O)CC(=O)N2CCc3ccccc3C2)c(C)o1`, the inhibition is 72.4% (active).

For `CC(C)(C)n1nnnc1C(c1cccs1)N(Cc1cccnc1)CC1CCCO1` (centres undefined), the inhibition is 19.7% (inactive).

`Cc1ccc(-c2noc(CCC(N)=O)n2)cc1`: the inhibition is 6.1% (inactive).

Turning to `O=C(Nc1ccn(Cc2ccccc2F)n1)c1ccc(COc2ccc(Cl)cc2Cl)o1`, the inhibition was 92.6% (active).

Turning to `COC(=O)c1ccc(Oc2nc(Nc3ccc(F)cc3)nc(N3CCCC3)n2)cc1`, the inhibition is 31.9% (inactive).

Consider `CCOC(=O)NCc1ccc2c(c1)OCO2`, for which the inhibition is 10.7% (inactive).

With `COC(=O)c1ccc(NC(=O)c2ccccc2NS(=O)(=O)c2ccccc2)cc1`, the inhibition is 96.1% (active).

As to `O=C(COc1ccc(Cl)cc1)N1CCN(S(=O)(=O)c2ccc(Cl)cc2)CC1`, the inhibition was 0.1% (inactive).

Turning to `COc1ccc(Cn2c(C)c(C)c(C#N)c2NC(=O)Nc2ccc(F)cc2)cc1`, the inhibition is 13.6% (inactive).

Regarding `COc1ccc(O)c(C=Nc2cc(C)on2)c1`, the inhibition was -5.4% (inactive).

For `Cc1nn(-c2cc(Cl)ccc2N)c(=O)c2ccccc12`, the inhibition was 2.2% (inactive).

Take `Cc1c(C(=O)NCC2CCCO2)sc2nc(-c3ccccc3)cn12` (centres undefined): the inhibition is 28.3% (inactive).

In the case of `COC(=O)C1=CN(C)C=C(C(=O)OC)C1c1ccc(Cl)cc1Cl`, the inhibition was 28% (inactive).

For the molecule `Cc1nnc(SCC(=O)N2CCc3ccccc3C2)s1`, the inhibition is 0% (inactive).

For `CS(=O)(=O)N(CC(=O)Nc1ccc(Cl)c(Cl)c1)C1CCCCC1`, the inhibition is 59.4% (active).

`COc1cc(C2C(C(=O)c3ccc(C)o3)=C(O)C(=O)N2Cc2cccnc2)ccc1O` (centres undefined): the inhibition is 19.4% (inactive).

In the case of `CC(=O)Nc1cccc(-c2cnc3ccccc3n2)c1`, the inhibition was 49.7% (inactive).

With `CCOC(=O)c1ccc2c(c1)nc(SCC(=O)NC(C)C)n2CC`, the inhibition is 62.3% (active).

With `CC(C)OCCCNc1ncnc2c1[nH]c1ccc(F)cc12`, the inhibition is 29.6% (inactive).

For `O=C(COC(=O)CCc1c[nH]c(=O)[nH]1)Nc1ccccc1Cl`, the inhibition is -6% (inactive).

Regarding `Cc1cc2c(c(=O)n1Cc1ccco1)C(c1ccccc1)C(C#N)=C(N)O2` (centres undefined), the inhibition is 1.2% (inactive).

On to `CC(C)Oc1ccc(C2NC(=O)NC2=O)cc1` (centres undefined), for which the inhibition is -28.2% (inactive).

`COc1cc2c(cc1OC)C(c1ccncc1)CC(=O)N2` (centres undefined): the inhibition was 34.4% (inactive).

Turning to `Cc1cccc(N(CC(=O)N=Nc2c(O)[nH]c3ccccc23)S(C)(=O)=O)c1C`, the inhibition is 44.2% (inactive).

As for `Cc1cc(C(=O)Nc2c(C)nn(Cc3ccccc3)c2C)on1`, the inhibition was 22.4% (inactive).

As for `COc1cc(NS(=O)(=O)c2ccc(N/C=C(\C=O)c3nc4cc(Cl)ccc4o3)cc2)nc(OC)n1`, the inhibition is 39.2% (inactive).

In the case of `Cc1ccc(NC(=O)Nc2ccc3oc(C)nc3c2)cc1`, the inhibition was 8.7% (inactive).

On to `COCCCNC(=O)COc1cc(C)c(Cl)c(C)c1`, for which the inhibition is -73.4% (inactive).

As to `C=CCn1c2ccccc2c2nnc(SC(CC)C(=O)Nc3nc(C)c(C(=O)OCC)s3)nc21` (centres undefined), the inhibition is 75% (active).

Turning to `Cc1ncn(C23CC4CC(CC(O)(C4)C2)C3)n1`, the inhibition was 10.7% (inactive).

On to `CCOc1cc(C(=O)Nc2ncccn2)cc(OCC)c1OCC`, for which the inhibition is 3.1% (inactive).

`O=c1cc(O)nc(SCc2ccccc2Cl)[nH]1`: the inhibition is 37% (inactive).

Take `COc1ccccc1-c1nnc(SCC(=O)Nc2ccccc2)o1`: the inhibition was -62.2% (inactive).

With `C=CCn1c(CSc2nc3ccccc3s2)nnc1SCC(=O)NCc1ccco1`, the inhibition is 24.7% (inactive).

On to `CC(=O)c1ccc(Oc2cc(C)nc(-n3nc(C)cc3C)n2)cc1`, for which the inhibition is -5% (inactive).

As to `CCOC(=O)N1CCN(C(=O)c2cc3c(ccc4ccccc43)oc2=O)CC1`, the inhibition is 45.9% (inactive).

Turning to `CC(Oc1ccc(Cl)cc1)c1ccnn1S(C)(=O)=O` (centres undefined), the inhibition is 24.4% (inactive).

Consider `CC1CCCN(Cc2nc3c(c(=O)n(C)c(=O)n3C)n2CC(=O)c2ccccc2)C1` (centres undefined), for which the inhibition is 11.2% (inactive).

Consider `Cc1cccc(C)c1NC(=O)c1ccc(CN2CCc3ccccc3C2)cc1`, for which the inhibition was -5.8% (inactive).

In the case of `Cc1ccc(-n2ncc3c(=O)[nH]cnc32)c(C)c1`, the inhibition is 2.5% (inactive).

Regarding `Cc1cccc(NC(=O)c2cc(N3C(=O)CCC3=O)ccc2Cl)n1`, the inhibition is 20.2% (inactive).

In the case of `O=C(NCC1CCCO1)c1ccc2ccccc2n1` (centres undefined), the inhibition was -36.5% (inactive).

For `O=C(c1ccc(Cl)cc1)c1ccc(OCC(O)CN2CCCCC2)cc1` (centres undefined), the inhibition is 7.1% (inactive).

As for `COc1cccc(-c2nnc(NC(=O)c3ccc(S(=O)(=O)N(CC(C)C)CC(C)C)cc3)o2)c1`, the inhibition was 58.9% (active).

As for `COc1ccccc1NC1=NC2(CCCC2)N=C(N)N1`, the inhibition is -4% (inactive).

With `Cc1cccc(-n2ncc(C#N)c2-n2cccc2)c1`, the inhibition was 39.8% (inactive).

On to `CCOC(=O)N1CCC(NC(=O)c2cnn3ccccc23)CC1`, for which the inhibition is 9.8% (inactive).

Regarding `CCCNC(=O)Nc1ccccc1C(=O)Nc1ccc(OC)cc1`, the inhibition was 44.3% (inactive).

With `COc1cc(C2C(C#N)=C(N)Oc3n[nH]c(-c4ccccn4)c32)cc(OC)c1OC` (centres undefined), the inhibition was -6.2% (inactive).

With `CCN(CC)C(=O)CSc1nnc(CNc2ccc(F)cc2)n1Cc1ccco1`, the inhibition was -8.3% (inactive).

Turning to `O=C(NCCc1ccccc1)c1ccc(OCCOc2ccccc2)cc1`, the inhibition is -10.5% (inactive).

In the case of `COc1ccc(OC)c(NC(=O)Cn2c(=O)oc3ccccc32)c1`, the inhibition was 26.9% (inactive).

For the molecule `O=C(OCC(=O)N1CCN(C(=O)c2ccco2)CC1)c1ccccc1Cc1ccccc1`, the inhibition was 31.9% (inactive).

In the case of `COc1ccc(OCCCON2C(=O)c3ccccc3C2=O)cc1`, the inhibition was 7.6% (inactive).

On to `CCN(CC)C(=O)CSC1c2ccccc2C(=O)N1c1ccccc1` (centres undefined), for which the inhibition is -6.2% (inactive).

As for `N=c1c2c3c(sc2ncn1CCCN1CCOCC1)CCCCC3`, the inhibition was 6.9% (inactive).

For `CN1C(=O)CC(N2CCN(c3ccccn3)CC2)C1=O` (centres undefined), the inhibition is 7.7% (inactive).

As to `O=C(COc1ccccc1)Nc1nonc1NC(=O)COc1ccccc1`, the inhibition is 52% (active).

As for `CC(C)COC(=O)c1ccc(NC(=O)C2C3C=CC(C3)C2C(=O)O)cc1` (centres undefined), the inhibition is 29.9% (inactive).

For `C/C(=N/NC(=O)c1cc(Cl)ccc1O)C12CC3CC(CC(C3)C1)C2`, the inhibition was 24.2% (inactive).

Regarding `COc1cc(/C=N/Nc2nn3cnnc3c3ccccc23)cc(OC)c1OC`, the inhibition was 25.9% (inactive).

Regarding `Cc1ccc(-n2ncc3c(Nc4cccc(C(=O)O)c4)ncnc32)cc1`, the inhibition is 29.6% (inactive).

As to `CC1(c2ccccc2Cl)NC(=O)N(CC(=O)NC(=O)NCc2ccco2)C1=O` (centres undefined), the inhibition was 67.6% (active).

For the molecule `Cc1ccc(C2(C(F)(F)F)N=C3Sc4cc(C)cc(C)c4N3C(=O)N2)cc1` (centres undefined), the inhibition was 65.5% (active).

As for `COc1ccc(-c2nn(-c3ccccc3)cc2C(=O)Nc2nc(CC(C)=O)ns2)cc1`, the inhibition was 10.8% (inactive).
